# ELG1 repair inh: qHTS screen for small molecules that inhibit ELG1-dependent DNA repair in human embryonic kidney (HEK293T) cells expressing luciferase-tagged ELG1; HEK293T ELG1-luciferase reporter, luminescence, 16 h; DNA damage induced by 5-fluorouridine; Potency, µM (highest dose often 46.1 µM), usual class: inhibitors; hit rate 2.3% among 330,000; also: nearly all actives have a fitted effect of over 55% in size
#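 HEK293T cells expressing luciferase-tagged ELG1 (2,000/well) received 5-Fluorouridine plus compound or DMSO for 16 hr at 37 °C. Luciferase was read by ONE-Glo luminescence after 30 min at room temperature.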
# IL-1B inflam inh: qHTS for Inhibitors of Inflammasome Signaling: IL-1-beta AlphaLISA Primary Screen | THP-1 LPS/ATP IL-1B secretion, AlphaLISA, 16 h; active compounds read low | activity change, % at 57.5 µM | hit rate 4.7% among 360,000 | AID 743279, 2014; in the data active = activity change below about -50%; inconclusive = mostly about -30% to -49%
#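 THP-1 cells pretreated 1 hr with compounds (up to 57.5 uM final), then stimulated with LPS (250 ng/mL final) plus ATP (1.25 mM final); secreted IL-1B measured by AlphaLISA after 16 hr, decreased signal indicating inhibition.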
# TDP1 cell noCPT: qHTS for Inhibitors of human tyrosyl-DNA phosphodiesterase 1 (TDP1): qHTS in cells in absence of CPT; AID 686978, 2013; DT40 Tdp1-/- hTDP1 cells, no CPT, ATP luminescence, 48 h; hit rate 15% among 420,000; Potency, µM (series often up to 46.2 µM), actives largely listed as inhibitors; also: nearly all actives have a fitted effect of over 55% in size
#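 Luminescent ATP content (CellTiter-Glo) served as the growth readout. Knockout chicken DT40 cells expressing human TDP1 were exposed to compounds without camptothecin for a minimum 48 hr at 37 °C.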
# RORg inh: qHTS for inhibitors of ROR gamma transcriptional activity; Drosophila S2 Gal4-RORgamma UAS-luciferase reporter, 20 h; Potency, µM (top dose mostly 53.6 µM), actives largely listed as inhibitors; AID 2551, 2010; Nuclear receptor ROR-gamma (Mus musculus), P51450; hit rate 5.4% among 310,000; also: nearly all actives have a fitted effect of over 60% in size
# Target sequence (P51450 whole entry, looked up, the tested form may be a part): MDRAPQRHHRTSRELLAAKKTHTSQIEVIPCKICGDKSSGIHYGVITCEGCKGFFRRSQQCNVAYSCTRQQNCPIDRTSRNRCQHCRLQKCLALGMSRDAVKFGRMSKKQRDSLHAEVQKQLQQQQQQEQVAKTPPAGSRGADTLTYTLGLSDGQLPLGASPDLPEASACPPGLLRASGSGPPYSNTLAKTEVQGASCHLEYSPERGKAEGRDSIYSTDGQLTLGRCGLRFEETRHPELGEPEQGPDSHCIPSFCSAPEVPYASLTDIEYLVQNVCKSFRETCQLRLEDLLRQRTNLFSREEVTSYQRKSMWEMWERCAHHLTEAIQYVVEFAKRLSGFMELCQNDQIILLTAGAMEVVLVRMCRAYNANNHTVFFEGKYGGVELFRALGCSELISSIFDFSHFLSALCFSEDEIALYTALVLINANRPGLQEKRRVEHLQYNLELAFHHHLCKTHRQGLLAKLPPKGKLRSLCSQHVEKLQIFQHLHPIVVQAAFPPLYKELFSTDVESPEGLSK
#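 Read-out: Photinus luciferase luminescence; inhibitors lower reporter signal. Insect Schneider cells with Gal4-ROR gamma fusion under metallothionein promoter, UAS reporter; 700 uM final copper sulfate induction, 20 hr, ambient temperature.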
# TDP1 cell CPT: qHTS for Inhibitors of human tyrosyl-DNA phosphodiesterase 1 (TDP1): qHTS in cells in presence of CPT. chicken DT40 Tdp1-/-;hTDP1 cells + 20 nM CPT, ATP luminescence, 48 h. hit rate 12% among 420,000. Potency, µM (series often up to 46.2 µM), hits mostly inhibitors; also: nearly all actives have a fitted effect of over 55% in size
#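 Cell growth measured by CellTiter-Glo luminescence after a minimum 48 h, 37 C compound exposure with 20 nM CPT in Tdp1-knockout DT40 cells stably expressing hTDP1, seeded 400/well; qHTS titration format.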
# Gal4-VP16 FLuc: VP16 counterscreen qHTS for inhibitors of ROR gamma transcriptional activity | Potency, µM (series often up to 53.6 µM), hits mostly inhibitors | AID 2546, 2010 | hit rate 3.5% among 310,000 | Drosophila S2 Gal4-VP16 UAS-luciferase, luminescence, 20 h;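 also: Gal4-VP16 expression switched on by copper sulfate through the metallothionein promoter; nearly all actives have a fitted effect of over 50% in size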
# Numbers stand for hits; n = inactive; u = inconclusive; x = no result shown; [ ] = remark or other dose. A selection: hits, their analogues and other compounds. The true share with any hit is near 21%. Unless noted, calls follow the shape of the dose curve; as a rule, active = well fitted curve in the direction sought with a large enough effect; inconclusive = small, poorly fitted or top-dose-only effect, or another doubt; inactive = no such curve, though single readings can be large; an effect the other way counts as inactive or inconclusive.
SMILES,ELG1 repair inh,IL-1B inflam inh,TDP1 cell noCPT,RORg inh,TDP1 cell CPT,Gal4-VP16 FLuc
Cc1ccc(NC(=O)c2ccc3ncsc3c2)cc1S(=O)(=O)N(C)C,u,x,x,7.9µM,x,7.1µM
CCc1ccc(NC(=O)CN2CCCN(Cc3cccc(Cl)c3)S2(=O)=O)cc1,x,x,n,x,u,x
COc1cc(C(=O)N/N=c2/sc3ccccc3n2C)cc(OC)c1OC,n,n,u,n,n,n
CC(C)c1ccc(OCC(=O)NC2=NCCS2)cc1,u,n,u,14.1µM,n,n[10 µM]
O=C(NC(Cc1c[nH]c2ccccc12)C(=O)N/N=C/c1ccc(Cl)cc1)c1cccs1 (stereo not drawn),n,-66,u,n,12µM,n
CC(C)C(N)c1csc(Nc2nncc3ccccc23)n1 (stereo not drawn),x,n,16.4µM,x,u,x
CCS(=O)(=O)c1ccccc1C(=O)N(Cc1cccnc1)c1nc2cc(C)c(C)cc2s1,x,x,23µM,x,u,x
COc1cccc(NC(=O)c2ccc(NCCCN3CCC(C)CC3)c([N+](=O)[O-])c2)c1,u,-65,16µM,n,u,n
COc1ccc(-c2c(-c3cc(OC)cc(OC)c3)n(C)c3ccc(-c4ccc(SC)cc4)cc23)cc1,u,n,n,x,n,x
CN1CCN(C(CNC(=O)C(=O)NC2CCCC2)c2ccc(F)cc2)CC1 (stereo not drawn),n,n,n,x,n,x
NC(Cc1ccccc1)c1csc(Nc2ccc(C(=O)NCCO)cc2)n1 (stereo not drawn),x,n,u,x,u,x
O=C(NCc1ccccc1)C1Cc2c(-c3cccc(F)c3)ccnc2O1 (stereo not drawn),x,n,0.92µM,x,0.92µM,x
CCn1c(SCc2cccc(C)c2)nnc1-c1ccc(C)cc1,n,n,u,n,u,n
CCOc1cc(C(=O)O)cc(Cl)c1OCC#N,n,n,n,n,n,n
OCC1(Cc2ccc(F)cc2)CCCN(CCCC(F)(F)F)C1 (stereo not drawn),n,n,n,n,n,n
Cc1ccccc1OCC(=O)NCC(=O)OCc1ccc2ccccc2c1,x,x,16µM,x,u,x
Cc1ccc(-c2csc(NC(=O)COc3ccc(N(C)S(=O)(=O)c4ccc(C)cc4)cc3)n2)cc1,u,n,18µM,n,15µM,n
O=C(CN1C(=O)CCc2cc(S(=O)(=O)N3CCCCC3)ccc21)NCc1ccc(Cl)cc1,x,x,15µM,x,21µM,x
Cc1cccc(-c2c3c(=O)n(C)c(=O)n(C)c3c3c(C)nc4ccccc4n23)c1,x,x,6.51µM,x,u,x
COC(=O)c1c(NC(=O)CN2CCCc3ccccc32)sc(C)c1C,n,n,u,u,20.6µM,u
Cc1[nH]c2ccccc2c1C(O)CN1CCC2(CC1)OCCO2 (stereo not drawn),n,n,16µM,n,u,n
CC(C)CCNC(=O)Cc1ccc(NC(=O)N2CCCCc3ccccc32)cc1,x,x,u,x,n,x
COc1ccc(C(=O)C2CCCN(C(=O)c3c4c(nn3C)CCCC4)C2)cc1F (stereo not drawn),u,n,u,n,n,n
O=C(Nc1ccc(Cl)cc1C(=O)NCc1cccnc1)c1ccc(Cl)cc1Cl,u,n,18µM,u,u,n
CC(=O)c1ccc(OCC(=O)OCc2cc(-c3ccco3)on2)cc1,n,n,n,x,n,x
SMILES,ELG1 repair inh,IL-1B inflam inh,TDP1 cell noCPT,RORg inh,TDP1 cell CPT,Gal4-VP16 FLuc
CC1CCN(S(=O)(=O)c2ccc(NC(=O)Cn3nnc(-c4ccccc4)n3)cc2)CC1,n,n,u,n,u,u
CC(=O)NC1=NN(C(C)=O)C(C)(c2ccc3ccccc3c2)S1 (stereo not drawn),n,n,u,n[10 µM],n,n
COc1ccccc1/C=C/C=N/NC(=O)Cc1cccs1,u,n,u,10µM,n,u
COC(=O)/C=C1/S/C(=N/N=C/c2ccc(N(C)C)cc2)NC1=O,n,x,x,n,x,n
COc1ccc(CCCc2nnc(SCC(=O)Nc3cccc(F)c3C)o2)cc1,x,x,n,x,n,x
O=C(Nc1cc(C(F)(F)F)ccc1N1CCCCC1)c1cccc([N+](=O)[O-])c1,n,n,16.4µM,n,u,n
CC1(C)C[C@H](O)[C@]2(CO)[C@H](O)C[C@]3(C)C(=CCC4[C@@]5(C)CC[C@H](O)C(C)(C)C5CC[C@]43C)[C@@H]2C1 (stereo partly drawn),n,n,23µM,x,u,x
COc1ncc(-c2ccc(N3C(c4ccsc4)=Cc4ccc(F)cc4C3CC(=O)c3ccco3)cc2)cn1 (stereo not drawn),x,n,u,x,u,x
CCN(CC(=O)NC(C)C)C(=O)[C@@H](NC(=O)c1ccco1)C(C)C,n,n,n,n,n,n
C/C(=N\Nc1ccc(S(=O)(=O)Nc2ccccc2)cc1[N+](=O)[O-])c1ccc(N2CCOCC2)cc1,n,n,2.59µM,n,14.6µM,n
O=C(Nc1cccc(NC(=O)c2cncc(Br)c2)c1)c1cncc(Br)c1,21µM,n,4.6µM,n[1.91 µM],12µM,n
CNc1ncnc2c1ncn2[C@H]1CN(Cc2ccc(-c3ccccc3)cc2)C[C@@H](CO)O1,x,n,23.1µM,x,u,x
Cc1ccc(S(=O)(=O)c2nc(-c3cccs3)oc2SCc2ccc(F)cc2)cc1,x,x,10µM,x,16µM,x
Cc1ccc(S(=O)(=O)NCCC(=O)NNC(=O)c2ccccc2Cl)cc1C,n,n,n,x,n,x
C#CCOCCOCCOCCNc1nc(N2CCN(C(=O)CCCCCCCCCCNC(=O)[C@H](CCCCN)n3cc(CCO)nn3)CC2)nc(N2CCN(C(=O)CCCCCCCCCCNC(=O)[C@H](CCCCN)n3cc(CCCC(=O)O)nn3)CC2)n1,n,u,n,x,n,x
Cc1cc(-c2nc3ncccc3o2)ccc1NC(=O)COc1ccc(C(C)(C)C)cc1,x,x,16µM,x,18µM,x
CCOC(=O)c1ccc(NC(=S)N(CCN2CCCCCC2)Cc2cccs2)cc1,u,n,15µM,13µM,u,u
O=[N+]([O-])c1cccc(S(=O)(=O)Nc2ccc(Cc3ccncc3)cc2)c1,n,n,u,u,u,u
COc1ccc(CNc2ncc(-c3ccccc3)n2C)cc1,u,n,u,n,n,n
CC(NC(=O)c1cnn2c1NC(=C1CC1)C=C2C(F)F)c1ccncc1 (stereo not drawn),x,x,n,x,n,x
COCc1ccc(C(=O)N2CCOc3c(cc(-c4cc(C)c5cccc(OC)c5n4)cc3OC)C2)o1,x,x,n,x,n[9.04 µM],x
CCCn1nnc(NC(=O)c2ccc(-c3ccccc3)cc2)n1,u,n,u,n,n,n
Cc1ccc(CSc2nc3ccsc3c(=O)n2Cc2ccccn2)cc1,n,u,16.4µM,n,u,n
N#Cc1ccccc1NC(=O)C(=O)NCC(c1ccc2c(c1)OCO2)N1CCN(c2ccccc2)CC1 (stereo not drawn),x,x,8.2µM,x,u,x

# Screens deposited in PubChem BioAssay by National Center for Advancing Translational Sciences (NCATS).
